This is part of a sample that, as a whole, favours compounds with a hit. Of some 83,000 tested, about 20% had one in any assay.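 Cells were grown in 96-well plates and exposed to the test compound at a single concentration for 48 hours; results are reported as percent growth, with values below 10 considered active.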 The source made the active and inactive calls.
Experiments:
Assay in all cases: NCI-60 one-dose screen, 48 h (100 = growth as untreated, 0 = no growth, -100 = all killed)
Settings in all cases: 10 µM unless noted
T-47D breast = system: T-47D breast
BT-549 breast = system: BT-549 breast
MDA-MB-435 melanoma = system: MDA-MB-435 melanoma
SW-620 colon = system: SW-620 colon
MCF7 breast = system: MCF7 breast
HCT-116 colon = system: HCT-116 colon
HCC-2998 colon = system: HCC-2998 colon
KM12 colon = system: KM12 colon
MDA-MB-468 breast = system: MDA-MB-468 breast

Measured: growth

O=C1Nc2cc(-c3ccc(NS(=O)(=O)c4ccc([N+](=O)[O-])cc4)cc3)ccc2/C1=C/c1ccc[nH]1
inactive: T-47D breast 15.9% | HCC-2998 colon 32.2% | KM12 colon 27.5%
active: BT-549 breast -23% | MDA-MB-435 melanoma 1.34% | SW-620 colon 6.1% | MCF7 breast -23.6% | HCT-116 colon -48.6% | MDA-MB-468 breast -29.6%

O=C(Cc1c(-c2cccc([N+](=O)[O-])c2)n(-c2ncnc3c2c(-c2ccccc2)c(-c2ccccc2)n3Cc2ccccc2)[nH]c1=O)c1ccc(Cl)c(Cl)c1
active: T-47D breast 0.846% | MDA-MB-468 breast -10.4%
inactive: BT-549 breast 63.7% | MDA-MB-435 melanoma 19.9% | SW-620 colon 56.1% | MCF7 breast 24.7% | HCT-116 colon 32.3% | HCC-2998 colon 26.7% | KM12 colon 24.7%

Cc1ccc(C(=O)C[n+]2cccc3c4ccccc4ccc32)cc1
active: MDA-MB-468 breast -10.3%
inactive: T-47D breast 43.8% | BT-549 breast 20.8% | MDA-MB-435 melanoma 13.5% | SW-620 colon 19.5% | MCF7 breast 11.8% | HCT-116 colon 11.8% | HCC-2998 colon 17.4% | KM12 colon 25.7%

O=[N+]([O-])c1cccc(-c2nnc3c(/C=C/c4ccc(F)cc4)nc4ccccc4n23)c1
active: MDA-MB-468 breast 0.494%
inactive: T-47D breast 74.3% | BT-549 breast 87.5% | MDA-MB-435 melanoma 102% | SW-620 colon 96.1% | MCF7 breast 28.4% | HCT-116 colon 81.1% | HCC-2998 colon 105% | KM12 colon 97.6%

Cc1nc(N)ncc1-c1ccc2ncnc(N3CCc4cc(F)c(Cl)cc43)c2c1
active: MDA-MB-468 breast -22.5%
inactive: T-47D breast 28.1% | BT-549 breast 66.8% | MDA-MB-435 melanoma 94.6% | SW-620 colon 85.2% | MCF7 breast 41.7% | HCT-116 colon 70.4% | HCC-2998 colon 80.7% | KM12 colon 88.2%

COc1ccc(Nc2nnc(-c3c[nH]c4ccccc34)o2)cc1
inactive: T-47D breast 71.9% | BT-549 breast 77.8% | MDA-MB-435 melanoma 81.9% | SW-620 colon 93% | MCF7 breast 58.6% | HCT-116 colon 92.4% | HCC-2998 colon 108% | KM12 colon 65.3%
active: MDA-MB-468 breast -7.14%

Nc1cc(-c2c[nH]c3ccc(Br)cc23)nc2cc(-c3c[nH]c4ccccc34)nn12
active: T-47D breast -60.5% | BT-549 breast -21.4% | MDA-MB-435 melanoma -75.1% | SW-620 colon -83.2% | MCF7 breast -66.8% | HCT-116 colon -78% | HCC-2998 colon -78.2% | KM12 colon -65.4% | MDA-MB-468 breast -81.8%

CCC(=O)c1cc(C(=O)OC)c2ccc3c4ccccc4ccc3n12
inactive: T-47D breast 75.8% | BT-549 breast 112% | MDA-MB-435 melanoma 93.6% | SW-620 colon 84.4% | MCF7 breast 80.5% | HCT-116 colon 35% | HCC-2998 colon 99.8% | KM12 colon 84.7% | MDA-MB-468 breast 83.6%

Cc1nc2sccn2c1-c1nnc(SCC(C)C)o1
active: MDA-MB-468 breast 4.49%
inactive: T-47D breast 59.4% | BT-549 breast 88.7% | MDA-MB-435 melanoma 102% | SW-620 colon 97.6% | MCF7 breast 37.5% | HCT-116 colon 82.8% | HCC-2998 colon 113% | KM12 colon 98.1%

COc1c2c(c(Br)c3c1C(CCc1ccccc1)N(C)CC3)OCO2 (configuration not stated)
inactive: T-47D breast 33.6% | MDA-MB-435 melanoma 13.9% | SW-620 colon 11.9% | MCF7 breast 18.6% | HCT-116 colon 11% | HCC-2998 colon 27.4% | KM12 colon 11.4% | MDA-MB-468 breast 41.8%
active: BT-549 breast 3.17%

CC1=NN(C2=NC(=O)C(CC(=O)Nc3ccccc3C(F)(F)F)S2)C(c2ccc(N(C)C)cc2)C1 (configuration not stated)
inactive: T-47D breast 48% | BT-549 breast 52.7% | SW-620 colon 60.5% | MCF7 breast 23.4% | HCT-116 colon 30.1% | HCC-2998 colon 66.2% | KM12 colon 39%
active: MDA-MB-435 melanoma -26.5% | MDA-MB-468 breast 3.34%

Clc1ccc(Nc2nnc(-c3c[nH]c4ccccc34)o2)cc1
inactive: T-47D breast 42% | BT-549 breast 63.7% | MDA-MB-435 melanoma 25% | SW-620 colon 86.1% | MCF7 breast 38.3% | HCT-116 colon 79.5% | HCC-2998 colon 74.5% | KM12 colon 36%
active: MDA-MB-468 breast -20.5%

O=C1N/C(=N\c2nccs2)S/C1=C\c1ccc([N+](=O)[O-])cc1
active: MCF7 breast 9.68% | HCT-116 colon -1.76% | MDA-MB-468 breast -14.6%
inactive: T-47D breast 15.2% | BT-549 breast 35.5% | MDA-MB-435 melanoma 22.2% | SW-620 colon 20.9% | HCC-2998 colon 22.7% | KM12 colon 14.2%

Cc1ccc(C(=O)Nc2cc(-n3cnc(F)c3)cc(C(F)(F)F)c2)cc1C#Cc1cnc2cccnn12
inactive: T-47D breast 76.1% | BT-549 breast 60.1% | MDA-MB-435 melanoma 46.4% | SW-620 colon 45.1% | MCF7 breast 38.8% | HCT-116 colon 19% | HCC-2998 colon 70.6% | KM12 colon 39.1% | MDA-MB-468 breast 81.7%

O=c1ccc(Cn2c(C(F)(F)F)cc3c(Cl)ncnc32)c[nH]1
active: BT-549 breast 4.61%
inactive: T-47D breast 75.7% | MDA-MB-435 melanoma 25.5% | SW-620 colon 32.5% | MCF7 breast 82.4% | HCT-116 colon 19.5% | HCC-2998 colon 40.4% | KM12 colon 105% | MDA-MB-468 breast 37.2%

CS(=O)(=O)Nc1cccc(-n2cnc3cc(-c4ccc(O)cc4)ccc32)c1
active: MDA-MB-435 melanoma -37.6% | MDA-MB-468 breast 6.92%
inactive: T-47D breast 49.1% | BT-549 breast 49.9% | SW-620 colon 46.2% | MCF7 breast 23.6% | HCT-116 colon 33.5% | HCC-2998 colon 63.9% | KM12 colon 26.6%

O=C(N=Nc1c(O)[nH]c2ccc(Cl)cc12)c1ccc2nc(-c3ccc(Cl)cc3)[nH]c2c1
inactive: BT-549 breast 49% | KM12 colon 42.3%
active: T-47D breast -2.02% | MDA-MB-435 melanoma -32.9% | SW-620 colon 3.1% | MCF7 breast 1.03% | HCT-116 colon 9.89% | HCC-2998 colon -34.6% | MDA-MB-468 breast -80.7%

NS(=O)(=O)c1ccc(Nc2nc(N/N=C/c3cc(Br)c(O)c(Br)c3)nc(Nc3ccccc3)n2)cc1
active: BT-549 breast -14.3% | HCC-2998 colon 5.2% | MDA-MB-468 breast -57.4%
inactive: T-47D breast 25.5% | MDA-MB-435 melanoma 56.5% | SW-620 colon 41.2% | MCF7 breast 37.7% | HCT-116 colon 28.9% | KM12 colon 61.7%

C#CCCCNCCNc1ccnc2cc(Cl)ccc12
inactive: T-47D breast 71% | BT-549 breast 66.5% | MDA-MB-435 melanoma 59.7% | SW-620 colon 76.8% | MCF7 breast 52% | HCT-116 colon 49.5% | HCC-2998 colon 62% | KM12 colon 91.3% | MDA-MB-468 breast 50.4%

CCCCNc1ccc2c3c(cccc13)C(=O)N(c1cccc(-c3nn(-c4ccccc4)cc3-c3nc4ccccc4s3)c1)C2=O
inactive: T-47D breast 101% | BT-549 breast 117% | MDA-MB-435 melanoma 106% | SW-620 colon 105% | MCF7 breast 109% | HCT-116 colon 98.9% | HCC-2998 colon 119% | KM12 colon 108% | MDA-MB-468 breast 97.7%

CS(=O)(=O)Nc1cc(-c2ccc3ncnc(N4CCc5cc(F)c(Cl)cc54)c3c2)cnc1Cl
active: T-47D breast -9.78% | BT-549 breast -25.2% | MDA-MB-435 melanoma 3.42% | MCF7 breast 8.15% | MDA-MB-468 breast -60.2%
inactive: SW-620 colon 32.7% | HCT-116 colon 23.6% | HCC-2998 colon 16.5% | KM12 colon 14.2%

Cc1ccc(NC(=O)N/N=C/c2c[nH]c3ccccc23)c(C)c1
inactive: T-47D breast 46.7% | BT-549 breast 17.2% | SW-620 colon 24.8%
active: MDA-MB-435 melanoma -14.3% | MCF7 breast 7.55% | HCT-116 colon -15.3% | HCC-2998 colon -11.2% | KM12 colon -25.5% | MDA-MB-468 breast 3.12%

O=C(CSc1nnc(-c2ccc(-c3nc4ccc(Cl)cc4[nH]3)cc2)o1)Nc1ccc(Cl)cc1
active: BT-549 breast -9.75% | MDA-MB-435 melanoma 8.45% | SW-620 colon 4.33% | HCT-116 colon 5.5%
inactive: T-47D breast 47.5% | MCF7 breast 19.1% | HCC-2998 colon 67% | KM12 colon 18.8% | MDA-MB-468 breast 72.4%

S=C(Nc1ccccc1)Nc1ccc(OCc2nc3ccc(Cl)cc3[nH]2)cc1
inactive: T-47D breast 51.5% | BT-549 breast 78.8% | MDA-MB-435 melanoma 75.2% | SW-620 colon 73% | MCF7 breast 24.8% | HCT-116 colon 77.5% | HCC-2998 colon 104% | KM12 colon 74.7% | MDA-MB-468 breast 12.1%

COc1ccc2[nH]c(O)c(N=Nc3nc(-c4ccc(Br)cc4)cs3)c2c1
active: T-47D breast -27.2% | SW-620 colon 4.99% | MCF7 breast -16.4% | HCT-116 colon -63.1% | MDA-MB-468 breast -7.45%
inactive: BT-549 breast 35% | MDA-MB-435 melanoma 50.3% | HCC-2998 colon 51.4% | KM12 colon 55.6%

CN(C)CCCc1ccc(Nc2cnn(C)c(=O)c2Cl)cc1
inactive: T-47D breast 98.2% | BT-549 breast 115% | MDA-MB-435 melanoma 97.8% | SW-620 colon 109% | MCF7 breast 80.8% | HCT-116 colon 95.5% | HCC-2998 colon 118% | KM12 colon 111% | MDA-MB-468 breast 82.8%

O=C1/C(=C/c2cnc(-c3ccccc3)s2)SC(=S)N1Cc1ccc2c(c1)OCO2
inactive: T-47D breast 47.4% | BT-549 breast 69.2% | MDA-MB-435 melanoma 94.5% | SW-620 colon 102% | MCF7 breast 59.3% | HCT-116 colon 69.4% | HCC-2998 colon 102% | KM12 colon 99.7% | MDA-MB-468 breast 43.2%

COc1ccc(N=Nc2c(N)nn3c(-c4ccc([N+](=O)[O-])cc4)ccnc23)cc1
inactive: T-47D breast 81.6% | BT-549 breast 94% | MDA-MB-435 melanoma 107% | SW-620 colon 98.4% | MCF7 breast 95.3% | HCT-116 colon 97.9% | HCC-2998 colon 113% | KM12 colon 102% | MDA-MB-468 breast 105%
